# Experimental data published in PubChem BioAssay AID1345083 (National Center for Advancing Translational Sciences (NCATS), 2018).
# Out of some 94,000 compounds screened, about 6,200 (6.6%) were called active. Another 31% or so got no clear call; they are omitted. Only a selection was taken, and actives are over-represented in it overall. Unmarked numbers belong to inactive results. Calls follow the shape of the dose curve; as a rule, active = well fitted inhibition curve with a large enough effect; inconclusive = small, poorly fitted or top-dose-only effect; inactive = flat fitted curve, though single readings scatter.
# Assay: Cytotoxic Profiling in HEK 293 Cell Line of Diverse Libraries Using Quantitative High-Throughput Screening; also: nearly all actives have a fitted effect of over 60% in size
# Conditions: HEK 293 viability, ATP luminescence (CellTiter-Glo), 48-72 h; series mostly up to 115 µM; activity change, negative = cytotoxicity: at the top concentration
# In short: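 250 HEK 293 cells/well; compound by pintool; incubated 48 or 72 hr at 37 degree Celsius; CellTiter-Glo added, 10 min RT, luminescence imaged.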
# % is scaled to controls: 0 for no effect and ±100 for the full control effect; potency is read from the fitted curve at half-maximal effect.
Compound,"activity change, negative = cytotoxicity",Potency,outcome
COCC(=O)NC[C@@H]1C=C(C)[C@H](CC(=O)Nc2ccccn2)C[C@H]1C(C)C,-20.1% [at 172 µM],–,–
COCCc1noc(CC2CCOC3(CCN(C(=O)C4CCCC4)CC3)C2)n1 (stereo not drawn),-15.6%,–,–
COc1ccc(NC(=O)N2CCCC(Cc3noc(-c4ccccc4)n3)C2)cc1 (stereo not drawn),–,35.5 µM (active),–
CNC(=O)c1cc[nH]c1C1CCCN(C(=O)Cc2c[nH]c3ccccc23)C1 (stereo not drawn),3.91%,–,–
CCOc1ccccc1C(=O)N1CCC(N2CC3CC(C2)[C@H]2CCCC(=O)N2C3)CC1 (stereo partly drawn),-0.534%,–,–
CC1(COCC2CC2)COc2ccc(C(=O)NCc3cccnc3)cc2N1 (stereo not drawn),-25.1% [at 172 µM],–,–
CCN1c2cc(C(=O)Nc3ccc(SC)cc3)ccc2C(=O)N2CCCCCC21 (stereo not drawn),–,22.4 µM (active),–
CCCC(NC(C)=O)C(=O)Nc1cccc(NC(=O)Cc2ccccc2)c1 (stereo not drawn),-5.42%,–,–
CN1CCCCCCN(C(=O)Nc2ccccc2)CCC1=O,-17.9%,–,–
COc1ccc(OCc2nc(C(=O)N3CCCC(C)(CO)C3)co2)cc1 (stereo not drawn),-24.8%,–,–
COCc1cc(=O)n(CC(=O)Nc2ccc(Cl)cc2)c(N2CCOCC2)n1,–,–,inactive
Cn1cc(C#N)cc1-c1nc(COc2ccccc2)nn1CC(F)(F)F,-25%,–,–
O=C(CC1CCN(C(=O)c2ccccc2)C1)NC1CC1 (stereo not drawn),-7.16%,–,–
COc1ccccc1CN1CCc2nc(C3CC3)nc(-c3ccc(O)cc3)c2CC1,–,44.7 µM (active),–
O=C(Nc1cccc(F)c1)N1CCCC(CN2CCOCC2)CC1 (stereo not drawn),-4.63%,–,–
OCc1cccc(-c2cc(C3=CCOCC3)c3cncn3c2)c1,-21.3% [at 172 µM],–,–
Cn1ncc2c(C(=O)NCc3ccc(F)cc3F)cc(-c3ccccc3C(F)(F)F)nc21,–,31.6 µM (active),–
O=C(C1C2C(=O)N(C3CCCCCC3)C[C@@]23C=C[C@@H]1O3)N1CCS(=O)(=O)CC1 (stereo partly drawn),-13.7%,–,–
CCc1cc(=O)n(CC(=O)Nc2cccc(C(C)=O)c2)c(-c2ccccc2)n1,–,25.1 µM (active),–
O=C(C1CCc2nnc(C3CCN([S+](=O)([O-])c4ccccc4)CC3)n21)N1CCOCC1 (stereo not drawn),–,–,inactive
O=S(=O)(c1ccccc1)N1CCN(c2ccnc3ccnn23)CC1,-19.4%,–,–
CN1Cc2ncnc(NCc3cccs3)c2CN(c2ccccc2)C1=O,-16.5%,–,–
CCOc1ccc2c(n1)CCN(C(=O)c1nccn1C)C2,-2.75%,–,–
Cn1nccc1CN1CCC(N2Cc3ccccc3C2=O)CC1,–,–,inactive

Compound,"activity change, negative = cytotoxicity",Potency,outcome
Cc1cccc(CNC(=O)C2Cn3cccc3C(=O)N2CC(C)C)c1 (stereo not drawn),-18.7%,–,–
COc1cccc(-c2ccnc3nc(Cc4cc(F)cc(F)c4)nn23)c1,–,39.8 µM (active),–
Cn1ncc2c(C(=O)NCC#N)cc(-c3cccc(C(F)(F)F)c3)nc21,-14.6%,–,–
COCCn1ccc2cc(C(=O)Nc3ccc4c(c3)C(=O)N3CCC[C@H]3C(=O)N4)ccc21,2.52%,–,–
O=C(NCc1ccncc1)C1CC(=O)N(c2n[nH]c3cccc(F)c23)C1 (stereo not drawn),-11%,–,–
CCN1CCC(N2CC[C@H](CO)[C@H](N(C)C)C2)CC1,-0.762%,–,–
CCCc1sc(NC(=O)C[C@H]2NC(=O)c3ccccc3NC2=O)nc1C(=O)OC,-32.3%,–,–
CN1CCN(C2CCOC3(CCN(S(=O)(=O)c4cn(C)cn4)CC3)C2)CC1 (stereo not drawn),6.96%,–,–
Cc1ccc(S(=O)(=O)N(C)CC2CCOCC2)cc1F,-30.7%,–,–
COc1ccc(C2(C(=O)N3CCC4(CC3)NCCc3c4[nH]c4ccccc34)CC2)cc1,–,35.5 µM (active),–
O=C1NCCC[C@@H]1NC(=O)[C@H]1CN(C(=O)CS(=O)(=O)c2ccccc2)CCN1C(=O)C1CCCCC1,–,–,inactive
O=C(NCCN[S+](=O)([O-])c1cccs1)c1ccc(-c2cccc(C(F)(F)F)c2)cc1,–,44.7 µM (active),–
CN(Cc1ccc(-c2ccccc2)cc1)C(=O)c1ccccc1F,–,89.1 µM (active),–
COc1ccc(C2Cn3cnc(C(=O)N4CCC(C(=O)NCc5cccc(F)c5)CC4)c3CO2)cc1 (stereo not drawn),17.2%,–,–
Cc1ccc(NC(=O)[C@@H]2CNC[C@H](C(=O)NCc3ccccn3)C2)cn1,–,–,inactive
CN1C[C@@H](NC(=O)c2ccccc2)C[C@H]1c1nc(-c2ccccc2)no1,-13.3% [at 172 µM],–,–
COC(=O)C1=C(C)N=C2SC=C(CC(=O)NCc3ccco3)N2C1c1cccc(F)c1 (stereo not drawn),-28.9%,–,–
O=C(Nc1cnc(-c2cccc(Cl)c2)nc1)c1ccc(F)cc1,–,44.7 µM (active),–
Cc1nn(-c2ccccc2)c2c1C(C(C)C)N(C1CN(C(=O)c3ccccc3Cl)C1)C2=O (stereo not drawn),-14.1%,–,–
O=C(COc1ccc(NC(=O)C2CC2)cn1)NCc1ccc(F)cc1F,3.7%,–,–
CN(C)C1(CC2CC2)CCN(C(=O)c2ccsc2)CC1,1.08%,–,–
CC1CCN([C@@H]2[C@H](O)[C@H](CO)O[C@@H]2CNC(=O)Nc2ccccc2)CC1,-8.97% [at 172 µM],–,–
COCC(=O)N[C@H]1CC(C)(C)[C@@H]2C[C@@](C)(O)CC[C@]12CCC(=O)N1CCN(c2ccccc2OC)CC1,-24.2%,–,–
COc1cncc(-c2cccc(COc3ccc4c(cnn4CC[S+](C)(=O)[O-])c3)c2)c1,–,56.2 µM (active),–
